This passage reports Potency and outcome results from PubChem BioAssay (NCATS).

Assay [1] has as its target Lethal(3)malignant brain tumor-like protein 1 (Homo sapiens) (UniProt Q9Y468). Nature of the assay: qHTS Assay for the Inhibitors of L3MBTL1: Hit Validation (AID 540279). Note: potency is the fitted concentration of half-maximal effect; nearly all actives have a fitted effect of over 70% in size. The settings on record: L3MBTL1 methyl-lysine binding inhibition, biochemical qHTS. The essentials: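 L3MBTL1 (50 nM final) preformed 30 min with biotinylated H3(1-15)K9me1 peptide (75 nM), then compound 30 min at room temperature. Streptavidin donor and nickel chelate acceptor AlphaScreen beads (10 ug/mL each final) added for 30 min before read.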

Assay [2] in a line: qHTS Assay for the Inhibitors of L3MBTL1: Hit Validationin AlphaScreen Counterscreen (AID 602224). The settings on record: signal inhibition; series mostly up to 57.1 µM. In outline:
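Primary-screen actives were tested against a bead-bridging control: 1 nM biotinylated His6 joined streptavidin donor and nickel acceptor beads (10 ug/mL each). Incubations were 15 min with compound, then 30 min with beads, both at room temperature.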

Assay [3] has as its target Mitogen-activated protein kinase 10 (Mus musculus) (UniProt Q61831). Briefly: JNK3 AlphaScreen Assay (AID 530; active = well fitted curve in either direction with a large enough effect, not every such curve was filed as active;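 note: kinase came from lysate of stimulated human HepG2 cells; signal reports phosphorylation of biotinylated GST-cJun 1-79 at Ser73 with 10 µM ATP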). The settings on record: JNK3 lysate, c-Jun phosphorylation; series mostly up to 57.1 µM. In outline: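 qHTS format: compounds tested as titrations against IL-1beta/TNF-alpha-activated HepG2 lysate JNK3 with biotin-GST-cJun substrate and 10 uM ATP at room temperature. Loss of anti-phospho-cJun AlphaScreen signal indicates inhibition.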
On the technique in general: In Alpha technology, singlet oxygen from a donor bead excites a nearby acceptor bead.

The target of assay [4] is Cytochrome P450 3A4 (Homo sapiens) (UniProt P08684). Briefly: qHTS Assay for Activators of Cytochrome P450 3A4 (AID 885). Note: nearly all actives have a fitted effect of over 65% in size. The settings on record: recombinant CYP3A4, Luciferin-PPXE luminescence, 60 min; series mostly up to 57.1 µM. In outline: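 Human CYP3A4 (20 nM) with Luciferin-PPXE at 25 uM (its KM) in 200 mM KPO4; 10 min compound preincubation, then NADPH regeneration and 60 min reaction at RT. Luciferin read by luminescence; normalized to 57 uM ketoconazole full inhibition.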
Cytochrome P450 3A4 (Homo sapiens), sequence (P08684 whole entry, looked up): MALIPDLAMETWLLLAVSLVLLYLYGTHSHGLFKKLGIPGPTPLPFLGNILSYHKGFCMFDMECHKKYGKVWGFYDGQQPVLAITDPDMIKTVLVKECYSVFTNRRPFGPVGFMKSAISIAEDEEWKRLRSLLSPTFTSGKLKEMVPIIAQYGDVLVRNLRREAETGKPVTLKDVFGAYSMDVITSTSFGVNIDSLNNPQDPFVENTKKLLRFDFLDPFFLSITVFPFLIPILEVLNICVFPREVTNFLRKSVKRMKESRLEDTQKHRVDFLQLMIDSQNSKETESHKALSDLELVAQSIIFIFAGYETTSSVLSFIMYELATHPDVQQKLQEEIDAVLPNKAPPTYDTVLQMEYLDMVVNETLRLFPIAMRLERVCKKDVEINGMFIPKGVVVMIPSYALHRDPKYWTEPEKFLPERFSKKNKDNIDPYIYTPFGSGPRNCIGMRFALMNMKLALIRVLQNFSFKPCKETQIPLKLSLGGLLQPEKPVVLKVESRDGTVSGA
(In general: qHTS replaces the single test concentration by a dilution series.)

Assay [5] deals with DNA polymerase iota (Homo sapiens) (UniProt Q9UNA4). Nature of the assay: qHTS for Inhibitors of Polymerase Iota: Confirmatory Assay for Cherry-picked Compounds (AID 720496). Note: potency is the fitted concentration of half-maximal effect. The note with it: Pol iota primer extension, TAMRA/BHQ fluorescence. In outline:
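Human Pol iota (10 nM) was preincubated 15 min at room temperature with compound, then started with 50 nM TAMRA/BHQ-2 quenched primer-template substrate. Fluorescence (ex 525/em 598 nm) was read at 0 and 10 min.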

Assay [6] concerns the target Bifunctional 3'-5' exonuclease/ATP-dependent helicase WRN (Homo sapiens) (UniProt Q14191). Nature of the assay: qHTS for Inhibitors of WRN Helicase: Confirmatory Assay for Cherry-picked Compounds. (AID 720497). Note: potency is the fitted concentration of half-maximal effect; nearly all actives have a fitted effect of over 65% in size. The settings on record: WRN helicase DNA unwinding, fluorescence kinetic; series mostly up to 57.1 µM. In outline:
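Compound and 20 nM WRN incubated 15 min, RT. Forked duplex (100 nM) plus ATP (2 mM) added. Fluorescence monitored kinetically and normalized to controls.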

Assay [7] deals with RecQ-like DNA helicase BLM (Homo sapiens) (UniProt P54132). Nature of the assay: qHTS for Inhibitors of WRN Helicase: BLM Helicase Counterscreen for WRN Inhibitors (AID 720503). Note: nearly all actives have a fitted effect of over 60% in size. The note with it: Recombinant BLM helicase DNA unwinding, red fluorescence; series mostly up to 57.1 µM. The essentials: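 BLM at 1 nM was preincubated with compound for 15 min at room temperature in 25 mM Tris-HCl pH 8.0, 50 mM NaCl, 2 mM MgCl2, 1 mM DTT and 0.01% Tween-20. Unwinding was started with 100 nM DNA and 2 mM ATP (final). Fluorescence (ex 525/em 598 nm) was read twice, 15 min apart, and normalized to enzyme-free and DMSO controls.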

For assay [8], the target named is Flap endonuclease 1 (Homo sapiens) (UniProt P39748). Nature of the assay: qHTS Assay for the Inhibitors of FEN1: Confirmatory Assay for Cherry-picked Compounds (AID 720498). Note: potency is the fitted concentration of half-maximal effect; nearly all actives have a fitted effect of over 60% in size. The settings on record: FEN1 flap cleavage, TAMRA/BHQ2 fluorogenic DNA substrate. The essentials:
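FEN1 at 10 nM was preincubated with compound for 15 min at room temperature, then 50 nM (final) double-flap DNA substrate was added. TAMRA fluorescence released from the BHQ-2-quenched flap was read at 0 and 15 min (ex 525/em 598 nm).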

For assay [9], the target named is Cytochrome P450 3A4 (Homo sapiens) (UniProt P08684). Briefly: qHTS Assay for Inhibitors and Substrates of Cytochrome P450 3A4 (AID 884). Note: nearly all actives have a fitted effect of over 50% in size. Note: potency is the fitted concentration of half-maximal effect. The note with it: recombinant CYP3A4, Luciferin-PPXE luminescence; series mostly up to 57.1 µM. In outline: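 20 nM human CYP3A4 with 25 uM Luciferin-PPXE (at KM) in 200 mM KPO4, preincubated 10 min with compound; NADPH regeneration started a 60 min RT reaction. Luciferin detected by luminescence, normalized to 57 uM ketoconazole as full inhibition.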

The target of assay [10] is DNA dC->dU-editing enzyme APOBEC-3G (Homo sapiens) (UniProt Q9HC16). Nature of the assay: qHTS for inhibitors of Vif-A3G interactions: Validation (AID 588379). The settings on record: Vif-A3G protein interaction assay; series mostly up to 46.1 µM. The essentials: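 HeLa cells stably expressing Vif and A3G-eYFP, 700 cells/well, incubated overnight at 37 deg C, then exposed to compound overnight at 37 deg C. Inhibition of Vif-mediated degradation read as increased yellow fluorescence (Ex 488/Em 500-530) by laser-scanning cytometry.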
DNA dC->dU-editing enzyme APOBEC-3G (Homo sapiens), sequence (Q9HC16 whole entry, looked up): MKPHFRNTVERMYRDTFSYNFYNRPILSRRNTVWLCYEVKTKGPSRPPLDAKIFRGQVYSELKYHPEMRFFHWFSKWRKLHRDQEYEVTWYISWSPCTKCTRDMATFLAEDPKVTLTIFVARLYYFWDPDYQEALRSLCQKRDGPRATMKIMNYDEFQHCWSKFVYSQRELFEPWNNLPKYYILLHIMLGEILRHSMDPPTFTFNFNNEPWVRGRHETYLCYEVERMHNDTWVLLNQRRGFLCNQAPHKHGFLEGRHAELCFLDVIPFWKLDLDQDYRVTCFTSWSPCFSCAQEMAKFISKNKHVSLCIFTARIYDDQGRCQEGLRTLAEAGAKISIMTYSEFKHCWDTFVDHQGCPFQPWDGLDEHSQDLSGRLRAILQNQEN

Structures are written as SMILES. Records with an inconclusive call do not appear. The list shows a part of the results. Where a call stands in place of a potency, no number is given. Calls of active or inactive are those of the source. Unless noted, calls come from the whole dose curve; as a rule, active = well fitted curve in the direction sought with a large enough effect; inconclusive = small, poorly fitted or top-dose-only effect, or another doubt; inactive = no such curve, though single readings can be large; an effect the other way counts as inactive or inconclusive.

Lethal(3)malignant brain tumor-like protein 1 (Homo sapiens), sequence (Q9Y468 whole entry, looked up): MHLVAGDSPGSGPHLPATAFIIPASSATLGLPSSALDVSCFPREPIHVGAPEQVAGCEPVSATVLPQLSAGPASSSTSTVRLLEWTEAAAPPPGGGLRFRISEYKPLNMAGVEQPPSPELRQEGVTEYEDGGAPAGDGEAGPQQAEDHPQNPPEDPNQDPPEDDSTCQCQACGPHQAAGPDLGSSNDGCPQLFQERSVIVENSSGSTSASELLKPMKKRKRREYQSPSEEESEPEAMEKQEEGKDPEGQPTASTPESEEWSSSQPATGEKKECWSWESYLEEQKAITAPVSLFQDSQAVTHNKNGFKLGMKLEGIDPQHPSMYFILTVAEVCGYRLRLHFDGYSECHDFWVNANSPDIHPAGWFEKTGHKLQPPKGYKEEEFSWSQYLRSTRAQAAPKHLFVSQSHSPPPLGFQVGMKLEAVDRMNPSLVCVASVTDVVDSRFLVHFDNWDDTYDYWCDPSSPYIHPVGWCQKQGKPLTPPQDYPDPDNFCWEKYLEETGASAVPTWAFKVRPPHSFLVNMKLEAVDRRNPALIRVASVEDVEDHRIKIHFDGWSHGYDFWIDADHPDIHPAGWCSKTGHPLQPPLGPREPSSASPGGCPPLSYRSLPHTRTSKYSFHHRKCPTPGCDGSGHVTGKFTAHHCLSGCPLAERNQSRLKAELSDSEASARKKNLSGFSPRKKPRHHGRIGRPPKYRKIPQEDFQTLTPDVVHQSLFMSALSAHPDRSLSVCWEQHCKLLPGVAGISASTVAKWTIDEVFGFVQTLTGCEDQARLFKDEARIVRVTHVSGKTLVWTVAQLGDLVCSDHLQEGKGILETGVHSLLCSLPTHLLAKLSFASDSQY
DNA polymerase iota (Homo sapiens), sequence (Q9UNA4 whole entry, looked up): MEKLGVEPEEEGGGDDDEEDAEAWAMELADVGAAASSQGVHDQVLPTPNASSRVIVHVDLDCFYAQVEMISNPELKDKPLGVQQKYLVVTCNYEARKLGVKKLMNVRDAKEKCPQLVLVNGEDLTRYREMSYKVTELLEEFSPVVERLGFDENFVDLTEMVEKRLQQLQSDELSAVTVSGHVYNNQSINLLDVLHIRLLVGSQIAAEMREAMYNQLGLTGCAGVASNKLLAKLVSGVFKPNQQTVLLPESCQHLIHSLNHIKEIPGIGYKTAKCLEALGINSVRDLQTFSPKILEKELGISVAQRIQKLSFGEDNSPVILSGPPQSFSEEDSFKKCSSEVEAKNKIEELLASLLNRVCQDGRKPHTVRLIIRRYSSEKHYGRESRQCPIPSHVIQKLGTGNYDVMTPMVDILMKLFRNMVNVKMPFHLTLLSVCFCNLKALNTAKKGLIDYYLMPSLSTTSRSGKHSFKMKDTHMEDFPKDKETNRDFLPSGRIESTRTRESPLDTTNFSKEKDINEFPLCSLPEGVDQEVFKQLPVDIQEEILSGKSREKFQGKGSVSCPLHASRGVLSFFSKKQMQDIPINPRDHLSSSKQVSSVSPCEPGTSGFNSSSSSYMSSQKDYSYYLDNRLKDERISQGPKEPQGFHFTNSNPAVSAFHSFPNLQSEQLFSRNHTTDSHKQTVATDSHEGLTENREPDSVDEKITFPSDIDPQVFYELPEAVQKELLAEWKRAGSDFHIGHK
Bifunctional 3'-5' exonuclease/ATP-dependent helicase WRN (Homo sapiens), sequence (Q14191 whole entry, looked up): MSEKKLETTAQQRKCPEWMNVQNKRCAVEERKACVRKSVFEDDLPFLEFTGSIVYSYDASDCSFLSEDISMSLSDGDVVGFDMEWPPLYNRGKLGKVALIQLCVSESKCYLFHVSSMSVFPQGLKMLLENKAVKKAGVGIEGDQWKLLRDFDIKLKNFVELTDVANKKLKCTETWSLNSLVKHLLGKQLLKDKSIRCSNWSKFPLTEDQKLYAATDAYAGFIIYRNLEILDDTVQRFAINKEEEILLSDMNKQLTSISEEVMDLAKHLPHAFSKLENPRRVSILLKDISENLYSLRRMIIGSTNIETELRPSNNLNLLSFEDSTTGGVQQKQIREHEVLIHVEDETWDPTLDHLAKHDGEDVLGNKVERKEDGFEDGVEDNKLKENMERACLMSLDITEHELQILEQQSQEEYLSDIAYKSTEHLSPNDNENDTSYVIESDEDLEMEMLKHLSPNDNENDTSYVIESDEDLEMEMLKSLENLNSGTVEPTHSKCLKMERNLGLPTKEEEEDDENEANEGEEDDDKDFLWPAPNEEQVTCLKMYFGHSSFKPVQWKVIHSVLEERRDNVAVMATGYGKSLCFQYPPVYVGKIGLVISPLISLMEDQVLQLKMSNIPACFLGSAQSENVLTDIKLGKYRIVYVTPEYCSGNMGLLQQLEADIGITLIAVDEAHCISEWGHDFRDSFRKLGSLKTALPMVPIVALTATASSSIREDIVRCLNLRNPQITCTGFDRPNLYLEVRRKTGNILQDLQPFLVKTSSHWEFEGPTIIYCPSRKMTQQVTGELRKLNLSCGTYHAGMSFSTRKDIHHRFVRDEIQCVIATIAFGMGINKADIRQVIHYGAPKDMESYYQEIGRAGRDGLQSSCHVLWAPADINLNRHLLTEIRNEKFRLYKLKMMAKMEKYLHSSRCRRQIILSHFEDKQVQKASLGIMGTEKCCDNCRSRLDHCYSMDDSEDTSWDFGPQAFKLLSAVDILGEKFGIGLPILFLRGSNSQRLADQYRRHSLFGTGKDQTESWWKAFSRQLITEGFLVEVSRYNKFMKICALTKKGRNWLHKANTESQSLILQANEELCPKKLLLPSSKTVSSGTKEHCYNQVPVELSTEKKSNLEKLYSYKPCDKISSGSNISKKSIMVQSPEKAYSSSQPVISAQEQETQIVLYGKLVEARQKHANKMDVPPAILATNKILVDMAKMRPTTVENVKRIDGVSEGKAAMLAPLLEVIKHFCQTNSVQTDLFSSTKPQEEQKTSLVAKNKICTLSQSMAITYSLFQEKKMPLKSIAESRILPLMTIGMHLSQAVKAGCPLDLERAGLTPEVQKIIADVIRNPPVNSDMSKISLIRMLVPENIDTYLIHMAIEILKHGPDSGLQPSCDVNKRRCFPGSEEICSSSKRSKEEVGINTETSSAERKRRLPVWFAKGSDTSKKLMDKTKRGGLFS
Flap endonuclease 1 (Homo sapiens), sequence (P39748 whole entry, looked up): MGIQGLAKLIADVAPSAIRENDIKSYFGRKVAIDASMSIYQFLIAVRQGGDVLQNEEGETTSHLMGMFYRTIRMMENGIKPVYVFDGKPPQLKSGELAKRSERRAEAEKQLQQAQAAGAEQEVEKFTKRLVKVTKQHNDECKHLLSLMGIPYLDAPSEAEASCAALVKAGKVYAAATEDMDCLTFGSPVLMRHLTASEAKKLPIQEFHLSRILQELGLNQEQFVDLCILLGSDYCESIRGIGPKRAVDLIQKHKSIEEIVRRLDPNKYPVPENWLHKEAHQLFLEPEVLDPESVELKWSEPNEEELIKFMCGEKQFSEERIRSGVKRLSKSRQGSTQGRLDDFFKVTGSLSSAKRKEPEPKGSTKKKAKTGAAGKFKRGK

As for `COc1cccc2c(C)c(C(=O)O)[nH]c12`, the Potency in [1] was 5.97 µM (active). Further, in assay [2], the outcome was inactive.
For the molecule `COC(=O)C1(C)C=CC2(CCCCC2)N1C(C)=O` (stereo unspecified), the molecule was classed as inactive in assay [3]. In addition, the Potency result in assay [4] was “inactive”.
As to `CC1=C(C(=O)OCc2ccccc2)C(c2ccc(C(F)(F)F)cc2)NC(=O)N1CCCCCC(=O)O` (stereo unspecified), the molecule was classed as inactive in [3]. For the same molecule, the Potency entry in [4] was “inactive”.
Regarding `CSc1nnc(SCc2nc3sc(C(=O)O)c(C)c3c(=O)[nH]2)s1`, the Potency in assay [1] is 0.532 µM (active); in assay [5], 18.9 µM (active); in assay [6] it was 13.6 µM (active). In addition, in [7], the Potency result is “inactive”.
Take `COCCNC(=O)Nc1ccc2nc(-c3ccco3)c(-c3ccco3)nc2c1`: the Potency in assay [1] is 1.89 µM (active); in assay [5], 7.52 µM (active); in assay [8], 19 µM (active).
For `COC(=O)N1CC=CC1(C)C(=O)NCc1ccc(C)o1` (stereo unspecified), the molecule was called inactive in assay [3]. The Potency result in assay [4] was “inactive”.
Consider `CNC(=O)C1(C)C=CC2(CCCCC2)N1C(=O)OC` (stereo unspecified), for which the molecule was called inactive in [3]. The Potency result in assay [4] was “inactive”.
For `CC(=O)N1[C@H](C)C=C[C@]1(Cc1ccccc1)C(=O)NCCc1c[nH]c2ccccc12`, the outcome in assay [3] was inactive. Also, the Potency entry in assay [4] is “inactive”.
For `CNC(=O)C1(C)C=CC2(CCCCC2)N1C(C)=O` (stereo unspecified), in [3], the molecule was called inactive. Besides, in [4], the Potency result was “inactive”.
Consider `CC(C)CC1(C(=O)NCc2ccccn2)C=CCN1C(=O)c1ccccc1` (stereo unspecified), for which, in assay [3], the molecule was classed as inactive. The Potency entry in assay [4] is “inactive”.
For `CNC(=O)[C@@H]1C[C@H]1[C@@H](NC(=O)CNC(=O)OCc1ccccc1)c1ccccc1`, the call in assay [3] was inactive. The Potency result in assay [4] was “inactive”.
On to `Oc1ccc(N=Nc2nccs2)c(O)c1`, for which the Potency in [1] was 16.8 µM (active). Besides, in assay [2], the molecule was called inactive.
As for `CC1(C(=O)NCCN2CCOCC2)C=CCN1C(=O)c1ccccc1` (stereo unspecified), the call in assay [3] was inactive. In addition, the Potency result in [4] was “inactive”.
Turning to `COCCNC(=O)C1(CC(C)C)C=CCN1C(=O)c1ccccc1` (stereo unspecified), the call in assay [3] was inactive. Further, in [4], the Potency entry is “inactive”.
As for `O=c1c(O)c(-c2ccc(O)c(O)c2)oc2c(OC[C@@H]3O[C@@H](O)[C@@H](O)[C@H](O)[C@H]3O)c(O)cc(O)c12`, the Potency result in assay [9] and in assay [10] was “inactive” in each case.
Turning to `Cc1cccc(-c2cc(=O)c3cc(Br)ccc3o2)c1`, the Potency in [9] was 12.6 µM (active). Further, the Potency result in assay [4] and in assay [10] was “inactive” in each case.
Consider `CC[C@]12CCCN3CCc4c(n(c5ccccc45)C(=O)C1)[C@H]32`, for which, in assay [10], the Potency entry is “inactive”.
Same read-out and setting: in the case of `CC(C)c1ccc2c(c1)CC[C@@H]1[C@@](C)(CN)CCC[C@]21C` it was “inactive”; in that of `C[C@H](CCC(=O)O)[C@H]1CC[C@@H]2[C@H]3CC[C@H]4C[C@H](O)CC[C@]4(C)[C@@H]3CC[C@@]21C`, “inactive”.
The same measure, in the same setting: in the case of `C[C@H]1[C@H](C)CC[C@]2(C(=O)O)CC[C@]3(C)C(=CCC4[C@@]5(C)CC[C@H](O)C(C)(C)[C@@H]5CC[C@]43C)[C@H]12` (stereo partly specified) it was “inactive”.
For `CC(=O)Nc1ccc(-c2nc3ccc(Cl)cc3[nH]2)cc1`, the Potency result in assay [9] and in assay [10] was “inactive” throughout.
For `COc1ccc(C(=O)C2C3C4COC(O4)C(=O)C3C3C=Cc4ccccc4N32)c(OC)c1` (stereo unspecified), in [9], the Potency is 31.6 µM (active). For the same molecule, the Potency result in [4] and in assay [10] was “inactive” in each case.
Turning to `Cc1ccc(CC(Cc2nc3ccccc3[nH]2)c2nc3ccccc3[nH]2)cc1` (stereo unspecified), the Potency in assay [9] was 1.26 µM (active). In addition, the Potency result in assay [4] and in [10] was “inactive” throughout.
For `C=C1C(=O)OC2C[C@@]3(C)CCCC(=C)[C@@H]3CC12` (stereo partly specified), the Potency in assay [9] is 10 µM (active). In addition, the Potency entry in assay [4] and in [10] was “inactive” in each case.
Regarding `OC1CCC2Cc3ccccc3N=C12` (stereo unspecified), the Potency result in assay [9] and in assay [10] was “inactive” throughout.
As to `C=C(CO)C1Cc2c(ccc3c2OC2COc4cc(OC)c(OC)cc4C2C3=O)O1` (stereo unspecified), the Potency result in [10] was “inactive”.
`COc1ccccc1-c1oc2ccccc2c(=O)c1O`: in assay [9], the Potency is 25.1 µM (active). Moreover, the Potency entry in [4] and in [10] was “inactive” each time.
With `CC1=CC(=O)C2=C(C)CCC3C(C)C(=O)OC3C12` (stereo unspecified), in assay [10], the Potency entry is “inactive”.
For the molecule `O=C(/C=C/c1ccc(OCc2ccccc2)cc1)c1cccs1`, the Potency result in assay [9] and in [10] was “inactive” throughout.
As for `CC(=O)OC1CCC2(C)C3CCC4(C)C(CC5CCCCC54C(C)=O)C3CC(=O)[C@@]2(O)C1` (stereo partly specified), the Potency in assay [9] was 10 µM (active). The Potency entry in [4] and in assay [10] was “inactive” each time.
In the case of `O=c1cc(-c2cccc(O)c2)oc2cccc(O)c12`, the Potency in assay [9] is 7.94 µM (active). In addition, the Potency result in assay [4] and in assay [10] was “inactive” throughout.
For `Cc1cccc(-c2cc(=O)c3cc(C)ccc3o2)c1`, in assay [9], the Potency was 3.98 µM (active). For the same molecule, the Potency result in assay [4] and in assay [10] was “inactive” throughout.
In the case of `C=C[C@@H]1CN2CC[C@@H]1C[C@@H]2[C@@H](O)c1ccnc2ccc(OC)cc12`, the Potency entry in assay [10] was “inactive”.
For the molecule `COc1ccccc1CC(Cc1nc2ccccc2[nH]1)c1nc2ccccc2[nH]1` (stereo unspecified), the Potency in [9] was 1.58 µM (active). The Potency result in assay [10] is “inactive”.
As to `C[C@@H]1O[C@@H](OC[C@H]2O[C@@H](Oc3c(-c4cccc(O)c4O)oc4cc(O)cc(O)c4c3=O)[C@H](O)[C@@H](O)[C@@H]2O)[C@H](O)[C@H](O)[C@H]1O`, the Potency entry in assay [9] and in assay [10] was “inactive” in each case.
For the molecule `C=C(CO)C1Cc2c(ccc3c(=O)c4c(oc23)COc2cc(OC)c(OC)cc2-4)O1` (stereo unspecified), the Potency entry in assay [9] and in [10] was “inactive” in each case.
On to `COc1ccc(/C=C/C(=O)c2ccc(C)s2)cc1`, for which the Potency entry in assay [9] and in assay [10] was “inactive” throughout.
Turning to `COC(=O)CC[C@@H](C)[C@H]1CC[C@H]2[C@@H]3CC[C@@H]4C[C@H](O)CC[C@]4(C)[C@H]3C[C@H](O)[C@]12C`, the Potency result in assay [9] and in assay [10] was “inactive” in each case.
As for `O=C(O)[C@H]1[C@H]2C[C@H]3c4[nH]c5ccccc5c4CCN3C[C@@H]2CC[C@@H]1O`, in assay [10], the Potency result was “inactive”.
